Reference: the supplement of paper PMC11732987, “Enantioselective OTUD7B fragment discovery through chemoproteomics screening and high-throughput optimisation” (Communications Chemistry, 2025)

Experiments:
Assay in all cases: log2 ratio of Biotin-Ahx-Ub-VS probe labelling (fragment/DMSO); higher = less target engagement (more negative = stronger competition), active = hit call of the paper (q ≤ 0.05, log2 ratio ≤ -1)
Settings in all cases: compound concentration: 200 uM; treatment time: 3 h
[1] = molecular target: USP34 (UniProt Q70CQ2)
USP34, sequence (Q70CQ2 whole entry, the tested form may be a part): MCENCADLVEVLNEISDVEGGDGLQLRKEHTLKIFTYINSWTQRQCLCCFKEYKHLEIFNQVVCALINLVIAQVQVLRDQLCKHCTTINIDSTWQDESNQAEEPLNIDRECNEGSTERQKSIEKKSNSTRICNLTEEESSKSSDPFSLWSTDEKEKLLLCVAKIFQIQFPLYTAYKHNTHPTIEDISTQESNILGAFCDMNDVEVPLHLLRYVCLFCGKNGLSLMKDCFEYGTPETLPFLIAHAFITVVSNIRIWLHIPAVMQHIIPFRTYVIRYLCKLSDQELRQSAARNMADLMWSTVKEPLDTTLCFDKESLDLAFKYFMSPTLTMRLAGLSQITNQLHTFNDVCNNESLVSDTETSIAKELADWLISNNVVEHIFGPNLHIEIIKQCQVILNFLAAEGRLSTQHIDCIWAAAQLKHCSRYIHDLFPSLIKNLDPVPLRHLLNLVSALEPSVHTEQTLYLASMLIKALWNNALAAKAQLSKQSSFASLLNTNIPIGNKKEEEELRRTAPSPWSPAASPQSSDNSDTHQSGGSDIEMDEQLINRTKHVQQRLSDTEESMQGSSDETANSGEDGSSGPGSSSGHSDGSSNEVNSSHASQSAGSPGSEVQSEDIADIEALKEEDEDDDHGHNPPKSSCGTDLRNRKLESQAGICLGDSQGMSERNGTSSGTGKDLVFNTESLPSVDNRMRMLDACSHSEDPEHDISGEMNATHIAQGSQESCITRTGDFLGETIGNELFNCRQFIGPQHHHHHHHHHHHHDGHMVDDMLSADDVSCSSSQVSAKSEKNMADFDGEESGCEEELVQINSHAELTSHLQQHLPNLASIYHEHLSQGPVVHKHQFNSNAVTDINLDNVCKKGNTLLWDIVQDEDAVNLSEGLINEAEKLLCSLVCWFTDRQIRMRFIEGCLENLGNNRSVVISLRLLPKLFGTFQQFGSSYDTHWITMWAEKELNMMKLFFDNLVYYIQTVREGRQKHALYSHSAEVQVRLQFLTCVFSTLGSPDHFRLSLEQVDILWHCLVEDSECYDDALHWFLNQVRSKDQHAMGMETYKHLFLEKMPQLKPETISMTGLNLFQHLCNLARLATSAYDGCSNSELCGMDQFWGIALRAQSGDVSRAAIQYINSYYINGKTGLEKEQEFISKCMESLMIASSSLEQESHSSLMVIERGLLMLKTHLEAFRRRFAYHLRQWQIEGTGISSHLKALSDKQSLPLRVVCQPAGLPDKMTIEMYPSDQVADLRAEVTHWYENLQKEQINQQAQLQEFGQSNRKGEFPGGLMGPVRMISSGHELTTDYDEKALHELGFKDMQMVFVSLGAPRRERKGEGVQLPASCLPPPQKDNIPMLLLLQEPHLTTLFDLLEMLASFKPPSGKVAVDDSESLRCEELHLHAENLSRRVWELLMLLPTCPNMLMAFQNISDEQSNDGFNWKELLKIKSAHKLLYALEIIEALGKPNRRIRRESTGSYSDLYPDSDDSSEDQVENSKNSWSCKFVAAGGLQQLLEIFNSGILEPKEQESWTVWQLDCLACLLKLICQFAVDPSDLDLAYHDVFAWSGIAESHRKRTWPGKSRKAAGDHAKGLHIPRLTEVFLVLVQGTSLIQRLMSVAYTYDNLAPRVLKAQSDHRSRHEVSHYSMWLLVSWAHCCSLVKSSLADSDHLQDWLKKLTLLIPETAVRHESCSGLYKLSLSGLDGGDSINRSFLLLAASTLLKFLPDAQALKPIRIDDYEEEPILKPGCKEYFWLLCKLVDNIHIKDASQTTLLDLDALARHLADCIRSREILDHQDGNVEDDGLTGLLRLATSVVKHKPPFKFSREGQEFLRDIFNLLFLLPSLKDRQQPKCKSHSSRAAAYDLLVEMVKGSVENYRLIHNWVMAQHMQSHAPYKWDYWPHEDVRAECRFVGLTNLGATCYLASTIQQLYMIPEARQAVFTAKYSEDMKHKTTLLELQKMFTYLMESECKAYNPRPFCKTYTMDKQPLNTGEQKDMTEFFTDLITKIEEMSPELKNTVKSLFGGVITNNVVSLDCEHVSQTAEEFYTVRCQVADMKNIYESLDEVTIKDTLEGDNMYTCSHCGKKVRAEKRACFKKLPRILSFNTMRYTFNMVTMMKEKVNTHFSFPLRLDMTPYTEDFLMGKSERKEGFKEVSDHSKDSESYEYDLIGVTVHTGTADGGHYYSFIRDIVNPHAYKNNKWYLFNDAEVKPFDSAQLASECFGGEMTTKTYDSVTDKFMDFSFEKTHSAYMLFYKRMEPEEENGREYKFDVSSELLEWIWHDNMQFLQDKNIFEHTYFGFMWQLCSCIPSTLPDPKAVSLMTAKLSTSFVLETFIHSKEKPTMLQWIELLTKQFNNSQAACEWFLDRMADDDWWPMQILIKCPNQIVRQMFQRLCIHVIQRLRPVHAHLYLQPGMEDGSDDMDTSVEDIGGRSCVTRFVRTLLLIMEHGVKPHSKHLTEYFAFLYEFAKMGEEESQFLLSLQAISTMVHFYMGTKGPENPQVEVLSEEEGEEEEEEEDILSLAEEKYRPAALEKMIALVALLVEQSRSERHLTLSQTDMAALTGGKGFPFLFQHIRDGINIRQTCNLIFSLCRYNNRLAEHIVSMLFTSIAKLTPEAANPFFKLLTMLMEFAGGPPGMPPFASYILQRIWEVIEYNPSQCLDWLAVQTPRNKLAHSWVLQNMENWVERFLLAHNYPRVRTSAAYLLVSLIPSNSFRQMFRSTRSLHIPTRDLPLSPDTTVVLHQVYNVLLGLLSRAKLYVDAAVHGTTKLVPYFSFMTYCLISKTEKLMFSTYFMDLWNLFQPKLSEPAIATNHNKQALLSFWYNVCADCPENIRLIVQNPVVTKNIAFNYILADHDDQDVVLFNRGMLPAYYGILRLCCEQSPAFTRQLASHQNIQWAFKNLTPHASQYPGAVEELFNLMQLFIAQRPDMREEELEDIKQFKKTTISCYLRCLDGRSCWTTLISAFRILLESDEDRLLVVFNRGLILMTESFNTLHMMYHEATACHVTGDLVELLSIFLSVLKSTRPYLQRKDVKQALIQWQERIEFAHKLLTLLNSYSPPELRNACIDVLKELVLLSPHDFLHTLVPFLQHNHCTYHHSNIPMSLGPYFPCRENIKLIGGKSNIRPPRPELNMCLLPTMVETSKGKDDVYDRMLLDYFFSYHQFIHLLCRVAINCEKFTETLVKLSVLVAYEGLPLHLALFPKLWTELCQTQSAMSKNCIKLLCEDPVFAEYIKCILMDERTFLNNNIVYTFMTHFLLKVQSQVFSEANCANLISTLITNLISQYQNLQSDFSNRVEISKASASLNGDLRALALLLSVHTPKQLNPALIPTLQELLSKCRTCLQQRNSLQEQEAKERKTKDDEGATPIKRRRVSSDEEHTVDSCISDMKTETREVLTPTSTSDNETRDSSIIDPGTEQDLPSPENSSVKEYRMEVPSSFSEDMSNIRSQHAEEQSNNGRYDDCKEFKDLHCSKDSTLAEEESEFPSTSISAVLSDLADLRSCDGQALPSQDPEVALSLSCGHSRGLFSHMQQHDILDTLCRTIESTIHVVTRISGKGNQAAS
How it was run: (§1)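 HEK293T lysate in Tris/CHAPS/IGEPAL buffer with protease inhibitors (495 µg per sample) was given fragment at 200 µM or vehicle for 3 h, in triplicate. It then received Biotin-Ahx-Ub-VS at 0.5 µM final for 1 h. Labelled DUBs were NeutrAvidin-enriched, digested with LysC and trypsin, and run by diaPASEF LC-MS/MS. Values are average log2 fragment/vehicle ratios by unpaired t-test on global-median-normalised Spectronaut quantities of proteins with ≥2 unique peptides.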

[2] = molecular target: T1, USP36 (UniProt Q9P275)
T1 sequence (whole entry): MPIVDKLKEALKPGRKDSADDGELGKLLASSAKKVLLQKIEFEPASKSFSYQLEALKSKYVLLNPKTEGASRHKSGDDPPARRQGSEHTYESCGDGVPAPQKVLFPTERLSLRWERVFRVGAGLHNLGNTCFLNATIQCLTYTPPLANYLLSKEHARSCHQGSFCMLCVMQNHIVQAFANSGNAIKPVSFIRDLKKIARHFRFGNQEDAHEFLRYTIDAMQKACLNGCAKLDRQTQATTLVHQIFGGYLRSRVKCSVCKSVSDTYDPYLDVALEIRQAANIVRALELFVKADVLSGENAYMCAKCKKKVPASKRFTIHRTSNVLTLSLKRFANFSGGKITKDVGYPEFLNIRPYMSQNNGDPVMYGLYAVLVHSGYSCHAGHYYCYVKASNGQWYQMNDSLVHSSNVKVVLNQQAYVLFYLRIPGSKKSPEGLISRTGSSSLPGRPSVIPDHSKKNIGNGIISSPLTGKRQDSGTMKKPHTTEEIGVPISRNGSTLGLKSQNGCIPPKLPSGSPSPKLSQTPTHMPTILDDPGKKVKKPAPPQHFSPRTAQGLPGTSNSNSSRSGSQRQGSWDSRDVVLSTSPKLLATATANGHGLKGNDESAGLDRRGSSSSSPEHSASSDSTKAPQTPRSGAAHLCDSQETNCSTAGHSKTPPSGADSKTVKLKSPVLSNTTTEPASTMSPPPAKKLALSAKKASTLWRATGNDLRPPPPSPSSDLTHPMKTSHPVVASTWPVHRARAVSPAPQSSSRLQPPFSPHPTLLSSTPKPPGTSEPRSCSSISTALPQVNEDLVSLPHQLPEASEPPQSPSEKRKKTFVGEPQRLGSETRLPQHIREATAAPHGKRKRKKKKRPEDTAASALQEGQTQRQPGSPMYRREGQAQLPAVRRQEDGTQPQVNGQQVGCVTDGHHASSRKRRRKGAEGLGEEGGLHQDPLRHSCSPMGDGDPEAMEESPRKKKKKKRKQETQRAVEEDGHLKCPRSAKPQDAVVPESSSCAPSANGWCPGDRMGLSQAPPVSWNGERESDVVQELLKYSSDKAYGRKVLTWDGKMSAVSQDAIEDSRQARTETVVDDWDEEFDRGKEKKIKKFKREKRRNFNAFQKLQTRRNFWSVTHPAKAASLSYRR
How it was run: as §1

[3] = molecular target: T2, USP38 (UniProt Q8NB14)
T2 sequence (whole entry): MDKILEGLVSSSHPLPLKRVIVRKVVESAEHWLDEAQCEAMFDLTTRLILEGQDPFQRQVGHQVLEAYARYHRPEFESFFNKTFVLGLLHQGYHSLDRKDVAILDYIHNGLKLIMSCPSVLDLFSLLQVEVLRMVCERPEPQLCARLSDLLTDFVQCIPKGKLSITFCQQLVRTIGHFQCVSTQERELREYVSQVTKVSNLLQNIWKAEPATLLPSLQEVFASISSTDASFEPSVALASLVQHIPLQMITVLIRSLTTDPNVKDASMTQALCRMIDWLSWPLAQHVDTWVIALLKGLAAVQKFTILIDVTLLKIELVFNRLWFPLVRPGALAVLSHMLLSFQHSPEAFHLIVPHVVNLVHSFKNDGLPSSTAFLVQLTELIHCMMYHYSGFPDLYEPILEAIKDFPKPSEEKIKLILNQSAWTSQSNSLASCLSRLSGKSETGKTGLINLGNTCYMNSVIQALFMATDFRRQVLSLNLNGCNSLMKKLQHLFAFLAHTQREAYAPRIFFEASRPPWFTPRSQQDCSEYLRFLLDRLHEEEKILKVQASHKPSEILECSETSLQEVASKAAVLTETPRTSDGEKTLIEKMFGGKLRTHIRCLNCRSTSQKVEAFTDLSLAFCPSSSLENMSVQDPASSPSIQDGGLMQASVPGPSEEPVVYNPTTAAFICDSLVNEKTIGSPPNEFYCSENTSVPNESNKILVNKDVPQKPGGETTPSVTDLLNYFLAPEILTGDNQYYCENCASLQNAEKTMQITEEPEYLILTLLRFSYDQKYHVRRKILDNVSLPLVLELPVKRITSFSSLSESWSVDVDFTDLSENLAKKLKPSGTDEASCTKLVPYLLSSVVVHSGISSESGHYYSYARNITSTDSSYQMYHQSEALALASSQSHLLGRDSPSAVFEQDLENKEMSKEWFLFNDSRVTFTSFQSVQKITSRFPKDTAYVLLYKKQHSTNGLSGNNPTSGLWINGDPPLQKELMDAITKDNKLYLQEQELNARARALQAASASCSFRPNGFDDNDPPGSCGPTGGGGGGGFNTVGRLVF
How it was run: as §1

[4] = molecular target: T3, USP39 (UniProt Q53GS9)
T3 sequence (whole entry): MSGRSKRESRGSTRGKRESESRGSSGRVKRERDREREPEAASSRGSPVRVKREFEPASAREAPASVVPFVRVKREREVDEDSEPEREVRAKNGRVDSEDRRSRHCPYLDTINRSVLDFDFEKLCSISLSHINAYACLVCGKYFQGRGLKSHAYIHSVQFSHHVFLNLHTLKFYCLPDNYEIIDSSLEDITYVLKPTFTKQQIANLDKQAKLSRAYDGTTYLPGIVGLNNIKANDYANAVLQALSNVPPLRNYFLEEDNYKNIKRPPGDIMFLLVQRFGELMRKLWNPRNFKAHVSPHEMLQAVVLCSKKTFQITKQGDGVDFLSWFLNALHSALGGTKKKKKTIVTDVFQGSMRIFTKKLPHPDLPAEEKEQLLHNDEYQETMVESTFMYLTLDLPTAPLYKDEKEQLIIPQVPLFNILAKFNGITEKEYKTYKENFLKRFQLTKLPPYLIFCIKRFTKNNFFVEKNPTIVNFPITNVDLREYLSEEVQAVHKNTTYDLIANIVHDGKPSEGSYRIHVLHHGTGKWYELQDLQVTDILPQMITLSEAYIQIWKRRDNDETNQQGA
How it was run: as §1

[5] = molecular target: T4, USP4 (UniProt Q13107)
T4 sequence (whole entry): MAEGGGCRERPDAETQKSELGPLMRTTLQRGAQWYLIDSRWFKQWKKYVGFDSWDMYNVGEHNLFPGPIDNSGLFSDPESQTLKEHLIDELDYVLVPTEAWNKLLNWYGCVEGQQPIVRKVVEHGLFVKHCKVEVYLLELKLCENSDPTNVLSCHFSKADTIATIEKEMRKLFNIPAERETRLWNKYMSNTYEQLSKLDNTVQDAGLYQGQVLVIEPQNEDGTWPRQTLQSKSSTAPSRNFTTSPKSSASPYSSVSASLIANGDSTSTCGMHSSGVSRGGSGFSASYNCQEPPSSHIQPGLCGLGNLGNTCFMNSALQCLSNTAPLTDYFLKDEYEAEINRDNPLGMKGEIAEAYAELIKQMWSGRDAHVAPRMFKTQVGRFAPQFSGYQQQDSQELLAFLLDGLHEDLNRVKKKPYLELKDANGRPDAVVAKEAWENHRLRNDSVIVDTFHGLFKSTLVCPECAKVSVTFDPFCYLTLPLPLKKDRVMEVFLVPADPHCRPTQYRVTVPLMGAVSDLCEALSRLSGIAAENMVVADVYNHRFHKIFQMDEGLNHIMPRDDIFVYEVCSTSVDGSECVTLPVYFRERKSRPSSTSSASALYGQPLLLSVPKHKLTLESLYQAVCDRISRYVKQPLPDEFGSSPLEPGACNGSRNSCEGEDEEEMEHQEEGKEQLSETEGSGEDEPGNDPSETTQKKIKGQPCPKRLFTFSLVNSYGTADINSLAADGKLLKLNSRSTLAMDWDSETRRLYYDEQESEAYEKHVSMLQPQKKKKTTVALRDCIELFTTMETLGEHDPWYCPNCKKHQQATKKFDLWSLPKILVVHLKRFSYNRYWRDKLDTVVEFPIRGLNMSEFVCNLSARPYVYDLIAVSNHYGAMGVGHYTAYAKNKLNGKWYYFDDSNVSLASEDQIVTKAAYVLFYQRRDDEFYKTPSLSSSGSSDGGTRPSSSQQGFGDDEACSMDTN
How it was run: as §1

Measured: log2 ratio of Biotin-Ahx-Ub-VS probe labelling

CCN(Cc1ccc(C#N)cc1F)C(=O)CCl
inactive: [1] -0.454 | [2] -0.0792 | [3] -0.292 | [4] -0.0856 | [5] -0.105
